Data: PubChem BioAssay AID2690 (NMMLSC, 2010)
In all, about 330,000 compounds went through this assay and about 590 (0.18%) were called active. The entries come from a sample that favours actives as a whole. Unmarked numbers belong to inactive results.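 The calls were made as follows: active = superoxide response under a set limit, about three screen SD below normal (cut at about 65% in these data); inactive = the rest.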

Test: reduction of superoxide in aged yeast, primary screen, HTS (AID 2690);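 also: yeast aged for seven days with compound at 30 °C before DHE staining; 100% = average MFI of all compound-treated wells on the plate with controls excluded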
Conditions: S. cerevisiae aged cells, superoxide DHE fluorescence; at 10 µM; active compounds read low

Structure (SMILES)	superoxide response (% of plate mean)
Cc1ccc(OCC(=O)Nc2ccc(N3CCN(C(=O)c4ccco4)CC3)cc2)c(C)c1	100%
COc1ccc(C2=Nc3cc(C)ccc3OC2)cc1	99.1%
N#Cc1cccc(NC(=O)CN2CCCCCC2)c1	94.7%
COc1cc(-c2nnn(CC(=O)NCc3ccccc3)n2)cc(OC)c1OC	65.3% (active)
O=[N+]([O-])c1ccc2nc(-c3ccccn3)[nH]c2c1	98.5%
Cc1cccc(OCC(=O)OCC(=O)Nc2ccc(Cl)cn2)c1	99.9%
CC(C(=O)N=Nc1c(O)n(C)c2ccc(Br)cc12)n1cnc2ccccc2c1=O (centres undefined)	89.3%
OC(c1nc2ccc(F)cc2[nH]1)C(O)c1nc2ccc(F)cc2[nH]1 (centres undefined)	103%
CCc1noc(C)c1C(=O)Oc1ccc(N(C)S(=O)(=O)c2ccc(C)c(C)c2)cc1	103%
COc1ccc(C(C)C)cc1S(=O)(=O)Nc1ncn[nH]1	87.8%
N=C1C(=O)OCC1c1ccccc1NC(=O)CN1CCCCC1 (centres undefined)	110%
Cc1ccc(S(=O)(=O)N(CC(=O)NCc2ccco2)c2ccccc2C)cc1	111%
CSc1sc(C(=O)NNC(=O)c2ccc(Cl)cc2)c2c1C=CCC2	61.9% (active)
NC(=O)CSc1c[nH]c2ccccc12	97.2%
COc1ccc(-c2nc(CS(=O)CC(=O)N3CCc4ccccc4C3)c(C)o2)cc1 (centres undefined)	92.3%
CCc1ccc(-c2nc(SCC(=O)NC3CCCC3)n[nH]2)cc1	109%
O=C(CCS(=O)(=O)c1ccc2c(c1)NC(=O)CS2)NCc1ccccc1Cl	110%
CCn1nccc1C(=O)Nc1ccc(S(=O)(=O)NC23CC4CC(CC(C4)C2)C3)cc1	114%
CSCCC(NS(=O)(=O)c1ccccc1F)C(=O)N1CC=C(c2ccccc2)CC1 (centres undefined)	105%
CCn1c2ccccc2c2cc(CC(N)=O)ccc21	105%
C=CCn1c(SCc2ccccc2)nc2c1c(=O)[nH]c(=O)n2C	102%
O=C(CSc1nnnn1C1CCCC1)Nc1ccc2c(c1)OCCO2	98.8%
COc1ccc(/C=C/CN2CCCC(C(=O)c3cc(F)ccc3F)C2)cc1 (centres undefined)	100%
Clc1nc(NC2CCCC2)nc(N2CCOCC2)n1	104%

Structure (SMILES)	superoxide response (% of plate mean)
Cc1ccc(-c2cc(C(=O)NC3CCN(Cc4ccccc4)CC3)c3ccccc3n2)cc1	107%
COCCN(C(=O)CCC(=O)Nc1nccs1)C(C(=O)NC(C)(C)C)c1ccc(Cl)cc1 (centres undefined)	87.1%
COC(=O)c1ccc(S(=O)(=O)c2ccc(C(=O)OC)s2)s1	101%
Cc1c(NC(=O)CN(C)CC(=O)Nc2ccc(F)c(F)c2F)c(=O)n(-c2ccccc2)n1C	91.2%
Clc1ccc2nc(CSc3ccccc3)cn2c1	99.1%
COc1cc(C(=O)NCc2ccc(-n3cccc3)cc2)cc(OC)c1OC	99.9%
CCNC(=S)Nc1cccc(Cl)c1C	97.2%
O=C(NC1CCCC1)C1CC(=O)N(c2ccc(F)cc2)C1 (centres undefined)	96.9%
O=C(CSCc1ccccc1)Nc1ccccc1	42.6% (active)
O=C(COc1ccc([N+](=O)[O-])cc1Cl)Nc1ccc2[nH]c(=O)[nH]c2c1	111%
CC(=O)c1c(C)c[nH]c1C	90.3%
COc1ccc(C(CCNCc2ccccc2F)c2ccc(F)cc2)cc1 (centres undefined)	97%
CC1(C)CC(=O)C=C(c2cccc3c2Oc2ccccc2S3)C1	109%
O=[N+]([O-])/C(N=Nc1ccccc1)=N\Nc1ccccc1	102%
O=C(NC1CCN(Cc2ccccc2)CC1)c1ccc(Oc2cc(Cl)cc(Cl)c2)o1	87.6%
O=C(Nc1c(Cl)cccc1Cl)C1CCC1	111%
CC1(C(=O)NCCc2c[nH]c3ccccc23)C=CC2(CCCCC2)N1C(=O)c1ccccc1 (centres undefined)	93.9%
COc1cccc(N(Cc2nnc3n2CCCCC3)C(=O)Nc2ccccc2F)c1	107%
CC[C@]12c3[nH]c4cc(CCC(=O)N(C)C)ccc4c3CCN1C(=O)[C@@H](CC(=O)NCC13CC4CC(CC(C4)C1)C3)C[C@@H]2C(=O)N1CCN(C(=O)C2CC2)CC1	120%
COc1cc(CO)ccc1OCC(=O)Nc1cccc2ccccc12	99.9%
COC(=O)c1ccc(NC(=S)Nc2cccc(C)n2)cc1	105%
CCOc1ccc2nc(Cl)c(C3CC(c4ccccc4)=NN3C(=O)c3cccs3)cc2c1 (centres undefined)	75.7%
CCc1ccccc1N(CC(=O)NCC1CCCO1)C(=O)CCC(=O)Nc1nccs1 (centres undefined)	88%
O=C(O)CC/C(=N\NC(=O)c1ccc(F)cc1)c1ccc(Br)cc1	97.4%

Structure (SMILES)	superoxide response (% of plate mean)
COc1ccc(CN(C)C(=O)Cc2c[nH]c3ccccc23)c(OC)c1OC	99.6%
COc1ccc(-c2cc(C(=O)N(C)Cc3ccc(OC)c(OC)c3OC)c3ccccc3n2)cc1OC	96.5%
Cc1cc(F)ccc1S(=O)(=O)Nc1ncnc2scc(-c3ccc(F)cc3)c12	103%
O=C1NC(=Nc2ccc(Cl)cc2)SC1Cc1cccc(Cl)c1Cl (centres undefined)	121%
OCCC1CN(Cc2cnc(-c3ccccc3)s2)CCN1CCc1ccccc1 (centres undefined)	88.7%
NC(=S)Nc1c(Cl)cccc1Cl	46.6% (active)
CCCC1NC(=S)NC(C)=C1C(C)=O (centres undefined)	92.8%
Cc1ccc(-c2nc(CS(=O)CC(=O)N3CCN(c4ncccn4)CC3)c(C)o2)cc1 (centres undefined)	63.9% (active)
Cc1c(NC(=O)c2cc(-c3ccc(Br)cc3)on2)c(=O)n(-c2ccccc2)n1C	98.6%
O=C(NCCCNC(=O)NC1CCCCC1)NC1CCCCC1	106%
COC(=O)CNc1nc(Cl)nc(N2CCC(C)CC2)n1	51% (active)
CC(=O)C[C@@H](O)CC(=O)[C@H]1OC(=O)CCCCCCc2ccccc21	62.5% (active)
O=C(NC1CCC(O)CC1)c1ccc(S(=O)(=O)NCc2ccco2)cc1 (centres undefined)	102%
COC(=O)c1ccc(OCC(=O)NC(C)(C)C)cc1	102%
Cc1c(NC(=O)CSCc2ccccc2)cccc1C(=O)O	116%
O=C(O)c1ccccc1-c1ccccc1C(=O)NCCc1ccccc1	108%
CC(=O)C[C@H](O)CC(=O)[C@@H]1OC(=O)[C@@H](C)C/C=C\Cc2ccccc21	89.8%
CCOc1ccccc1NC(=O)C1CCCN(C(=O)Nc2ccccc2)C1 (centres undefined)	92.4%
CCc1ccccc1NC(=O)CN(C)C(=O)c1cc(C2CC2)nn1-c1ccccc1	117%
C#CCO[C@@H]1C[C@H](n2cnc3c(=O)[nH]c(NC(=O)C(C)C)nc32)O[C@@H]1CO	101%
COc1cccc(NC(=S)NCCCN2CCOCC2)c1	96.1%
COc1cc(-c2c(-c3ccc4c(c3)OCO4)noc2C)ccc1F	94.1%
Cc1cc(OCc2cc(C(=O)NCc3cc(C(C)C)no3)no2)cc(C)c1Cl	111%
Cc1cc(NC(=O)CN2C(=O)NC(CCc3ccccc3)C2=O)no1 (centres undefined)	82.4%

Structure (SMILES)	superoxide response (% of plate mean)
Nc1nnn(CC(=O)N/N=C/c2ccc(O)cc2)n1	92.6%
Cc1ccc2c(cnn2C(=O)CCC(=O)NC2CCCC2)c1	96.7%
Cc1ccc(NC(=O)CSCC(=O)N2CCOCC2)cc1	98.5%
O=S(=O)(N1CCOCC1)N1CCN(c2ccccc2F)CC1	90.5%
Cn1c(CSCC(=O)Nc2ccccc2)nnc1SCc1ccccc1	118%
Cc1ccc(C(=O)OCC(=O)NC(=O)Cc2ccccc2)c(O)c1	110%
O=S(=O)(NCCCCCCNS(=O)(=O)c1c(F)cccc1F)c1ccc2c(c1)OCCO2	104%
O=[N+]([O-])c1cc(S(=O)(=O)Nc2cccc(Cl)c2)ccc1N=Nc1c(O)[nH]c2ccccc12	91.3%
C/C(N)=C(/C#N)C(=O)COC(=O)C1=NN(c2ccccc2)C(=O)CC1	82.1%
COc1ccc(CCNC(=O)c2ccccc2-c2ccccc2C(=O)O)cc1OC	57.2% (active)
CCN(CC)S(=O)(=O)c1cc([N+](=O)[O-])ccc1NNC(=O)Nc1ccccc1	101%
CCCCc1cc(=O)oc2c(C)c(OCC(=O)N3CCC(C(N)=O)CC3)ccc12	81.2%
C/C(=N\NS(=O)(=O)c1ccccc1)c1c(O)cc(C)oc1=O	102%
COc1cccc(NC(=O)[C@H](Cc2c[nH]c3ccccc23)NC(=O)[C@@H]2Cc3ccccc3CN2)c1	113%
CN(C)c1ccc(/C=N/NC(=O)C(O)c2ccc(Br)cc2)cc1 (centres undefined)	110%
O=C(CSc1nc2[nH]c(=O)[nH]c(=O)c2s1)Nc1cccc(F)c1	94.1%
Cc1cc2ncn(CCCCOc3ccccc3)c2cc1C	80.1%
COc1cc(N2C(=O)c3ccccc3C2=O)c(Cl)cc1C(=O)OCC(=O)N1CCOCC1	106%
CCC1(CC)C(=O)C2=C3C1[C@H](C(=O)OC)C=C(C(=O)OC)C[C@H]3[C@H]1C(=O)N(Cc3ccccc3)C(=O)[C@H]1[C@H]2C (some centres undefined)	107%
Cc1cccc2c1cnn2C(=O)CCC(=O)NC1CCCCC1	82.7%
CC[C@@H]1CCCCc2ccccc2[C@@H](C(=O)C[C@H](O)CC(C)=O)OC1=O	98.3%
CCOc1ccccc1NC(=O)C12CC3CC(C1)CC(c1ccc(C)cc1)(C3)C2	95.5%
